The results in this text go back to PubChem BioAssay (NCATS).

Inconclusive results are not listed. Unmarked numbers belong to inactive results. Calls of active or inactive are those of the source. Calls follow the shape of the dose curve; as a rule, active = well fitted curve in the direction sought with a large enough effect; inconclusive = small, poorly fitted or top-dose-only effect, or another doubt; inactive = no such curve, though single readings can be large; an effect the other way counts as inactive or inconclusive.

The target of test [1] is Rap guanine nucleotide exchange factor 3 (Homo sapiens) (UniProt O95398). Briefly: Confirmatory qHTS for antagonist of cAMP-regulated guanine nucleotide exchange factor 3 (EPAC1) (AID 1645880). Also: nearly all actives have a fitted effect of over 55% in size. Also: potency is read from the fitted curve at half-maximal effect.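 As to activity, negative = inhibition: plate controls were DMSO only for no effect and full effect of the ATA control for full effect.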 To be noted: EPAC1 Rap1B-BODIPY-GDP exchange, fluorescence; activity, negative = inhibition: at 115 µM (top of the series). In short, it runs like this:
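Nucleotide exchange uses 100 nM EPAC1, 250 nM RAP1B-BODIPY-GDP and 50 uM GDP, with compounds in a concentration-titration series. After 5 min at room temperature, fluorescence (480 nm ex/540 nm em) is read every 5 min for 30 min. Data are normalized to control ATA and DMSO.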
(In general: qHTS replaces the single test concentration by a dilution series.)

The target is the same in test [2]. Briefly: Confirmatory qHTS for agonist of cAMP-regulated guanine nucleotide exchange factor 3 (EPAC1) (AID 1645881). Also: nearly all actives have a fitted effect of over 75% in size. Also: potency is read from the fitted curve at half-maximal effect.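 As to activation: EPAC1 catalysed release of BODIPY-GDP from Rap1B seen as fluorescence loss; 100% = effect of cAMP agonist control.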
The target of test [3] is Rap guanine nucleotide exchange factor 4 (Homo sapiens) (UniProt Q8WZA2). In words: Confirmatory qHTS for agonist of cAMP-regulated guanine nucleotide exchange factor 4 (EPAC2) (AID 1645884). Also: nearly all actives have a fitted effect of over 65% in size. Also: potency is read from the fitted curve at half-maximal effect. As to activation: % is scaled to controls: 0 for no effect and ±100 for the full control effect.
Chain of Rap guanine nucleotide exchange factor 4 (Homo sapiens) (Q8WZA2 whole entry, looked up): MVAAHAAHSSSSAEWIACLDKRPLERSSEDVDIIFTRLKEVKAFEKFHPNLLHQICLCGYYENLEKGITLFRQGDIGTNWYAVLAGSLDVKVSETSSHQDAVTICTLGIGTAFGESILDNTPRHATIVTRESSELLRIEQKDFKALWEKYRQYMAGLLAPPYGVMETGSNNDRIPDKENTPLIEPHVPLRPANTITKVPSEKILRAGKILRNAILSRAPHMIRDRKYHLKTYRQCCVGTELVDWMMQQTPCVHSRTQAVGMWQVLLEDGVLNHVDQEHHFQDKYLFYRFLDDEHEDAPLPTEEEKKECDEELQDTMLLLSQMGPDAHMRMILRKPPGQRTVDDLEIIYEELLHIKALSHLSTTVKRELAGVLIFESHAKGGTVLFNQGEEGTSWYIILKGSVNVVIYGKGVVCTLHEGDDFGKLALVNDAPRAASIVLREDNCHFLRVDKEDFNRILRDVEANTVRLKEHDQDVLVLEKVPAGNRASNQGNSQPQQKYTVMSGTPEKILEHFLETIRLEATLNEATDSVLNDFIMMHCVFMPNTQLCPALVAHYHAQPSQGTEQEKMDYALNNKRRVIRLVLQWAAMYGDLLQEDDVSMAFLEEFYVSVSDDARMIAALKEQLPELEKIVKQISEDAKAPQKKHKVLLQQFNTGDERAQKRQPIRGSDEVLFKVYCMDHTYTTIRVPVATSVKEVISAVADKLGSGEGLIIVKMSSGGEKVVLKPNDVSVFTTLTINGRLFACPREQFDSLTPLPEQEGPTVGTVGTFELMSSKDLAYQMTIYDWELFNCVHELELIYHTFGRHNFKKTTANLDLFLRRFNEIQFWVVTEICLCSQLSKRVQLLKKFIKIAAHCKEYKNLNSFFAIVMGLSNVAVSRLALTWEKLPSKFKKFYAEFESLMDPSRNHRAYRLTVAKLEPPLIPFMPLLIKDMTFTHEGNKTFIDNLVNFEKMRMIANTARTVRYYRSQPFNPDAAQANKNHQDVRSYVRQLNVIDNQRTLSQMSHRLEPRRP
Test [4] deals with Rap guanine nucleotide exchange factor 3 (Homo sapiens) (UniProt O95398). In words: Counterscreen qHTS for antagonist of cAMP-regulated guanine nucleotide exchange factor 3 (EPAC1) (AID 1645888).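 Also: fluorescence loss as bound BODIPY-GDP is released from Rap1B; % of control where 0% means no effect.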 The essentials: (§1)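 Rap1B–BODIPY-GDP (250 nM) with 50 uM GDP; compounds pin-transferred to 9.74 nM–152 uM final (activator) or from 7.32 nM upwards (inhibitor). Fluorescence Ex/Em 480/540 nm read at 5 and 30 min, then after adding cAMP or buffer, at room temperature.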
Chain of Rap guanine nucleotide exchange factor 3 (Homo sapiens) (O95398 whole entry, looked up): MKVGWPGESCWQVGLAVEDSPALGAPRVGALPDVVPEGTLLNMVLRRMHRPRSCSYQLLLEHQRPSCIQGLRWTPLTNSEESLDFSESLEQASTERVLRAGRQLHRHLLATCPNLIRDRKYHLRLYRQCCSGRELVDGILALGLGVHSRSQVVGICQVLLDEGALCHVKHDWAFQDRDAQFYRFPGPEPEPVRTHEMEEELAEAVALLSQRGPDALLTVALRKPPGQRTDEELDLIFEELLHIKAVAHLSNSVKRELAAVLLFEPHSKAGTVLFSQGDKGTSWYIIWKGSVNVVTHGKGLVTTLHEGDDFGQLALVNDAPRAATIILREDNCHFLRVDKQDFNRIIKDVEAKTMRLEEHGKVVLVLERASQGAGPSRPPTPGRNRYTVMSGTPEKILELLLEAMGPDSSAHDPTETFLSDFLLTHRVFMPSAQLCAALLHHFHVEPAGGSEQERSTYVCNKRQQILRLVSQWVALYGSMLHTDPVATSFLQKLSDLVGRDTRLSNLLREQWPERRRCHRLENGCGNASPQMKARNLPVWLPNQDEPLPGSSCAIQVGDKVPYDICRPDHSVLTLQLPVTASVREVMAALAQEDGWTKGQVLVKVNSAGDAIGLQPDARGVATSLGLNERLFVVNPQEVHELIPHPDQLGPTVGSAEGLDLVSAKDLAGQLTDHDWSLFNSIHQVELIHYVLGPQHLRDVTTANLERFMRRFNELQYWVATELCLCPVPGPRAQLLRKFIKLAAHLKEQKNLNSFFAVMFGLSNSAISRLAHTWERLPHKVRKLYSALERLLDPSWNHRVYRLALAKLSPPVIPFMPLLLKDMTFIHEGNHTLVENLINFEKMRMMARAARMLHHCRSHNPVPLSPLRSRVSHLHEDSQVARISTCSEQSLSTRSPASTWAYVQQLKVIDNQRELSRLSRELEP
A general note: A counterscreen serves to expose hits that act by an unwanted route or on another target.

For test [5] the target is unchanged. Briefly: Counterscreen qHTS for agonist of cAMP-regulated guanine nucleotide exchange factor 3 (EPAC1) (AID 1645889). Also: nearly all actives have a fitted effect of over 40% in size. Also: potency is read from the fitted curve at half-maximal effect. As to activation: % of control where 0% means no effect. In short, it runs like this:
as §1

Turning to `Cc1ccc(NS(=O)(=O)c2cccs2)cc1S(=O)(=O)N1CCCCCC1`, the Potency result in test [1], in test [2], in test [3], in test [4] and in test [5] was “inactive” each time.

Regarding `O=S(=O)(c1ccc(Cl)cc1Br)N1CCCCC1`, the Potency entry in test [1] and in test [2] was “inactive” in each case. The activation is 12.1% [at 17.1 µM, percent relative to cAMP agonist control] in test [3] and 10.6% [at 30.8 µM] in test [5]. Moreover, in test [4], the activity change, negative = inhibition was -6.37% [at 30.8 µM].

For the compound `O=C(O)c1ccccc1-c1ccccc1C(=O)Nc1ccc2c(c1)oc(=O)c1ccccc12`, the Potency in test [1] is 75.7 µM (active). Also, the Potency result in test [2], in test [3], in test [4] and in test [5] was “inactive” each time.

With `COc1ccc(/C=C2/SC(=S)N(NS(=O)(=O)c3ccc(C)cc3)C2=O)cc1`, the Potency in test [1] is 47.8 µM (active). In addition, the Potency result in test [2], in test [3], in test [4] and in test [5] was “inactive” throughout.

As for `Cc1noc(C)c1COc1ccccc1C(=O)NCCc1ccc(Cl)cc1`, the Potency entry in test [1], in test [2], in test [3], in test [4] and in test [5] was “inactive” in each case.

Regarding `Cc1onc(-c2c(Cl)cccc2Cl)c1C(=O)c1ccc(F)cc1`, the Potency entry in test [1], in test [2], in test [3], in test [4] and in test [5] was “inactive” in each case.

Turning to `COc1ccccc1C1CCN(c2ccc(CO)cc2[N+](=O)[O-])CC1`, the Potency entry in test [1], in test [2], in test [3], in test [4] and in test [5] was “inactive” in each case.

For the compound `COc1ccc(C2CC(=O)c3ccccc3O2)cc1` (stereo not given), the Potency result in test [1], in test [2], in test [3], in test [4] and in test [5] was “inactive” each time.

For the compound `Cc1ccc(C)c(N2CCN(C(=O)CCCn3c(=O)c4cccn4c4cccnc43)CC2)c1`, the Potency entry in test [1] and in test [2] was “inactive” in each case. Further, in test [3], the activation was 6.05% [at 17.1 µM, percent relative to cAMP agonist control]. For the same compound, the activity change, negative = inhibition in test [4] was -21.9% [at 30.8 µM]. In addition, the Potency in test [5] was 0.0089 µM (active).

As to `N#C/C(=C/c1ccc(N2CCCCC2)o1)C(=O)Nc1ccc(Cl)cc1`, the Potency result in test [1] and in test [4] was “inactive” in each case. Besides, the Potency in test [2] is 17.8 µM (active); in test [3], 100 µM (active); in test [5], 12.6 µM (active).

Take `Cc1nnc(SCCn2c(N3CCC(Cc4ccccc4)CC3)nc3c2c(=O)[nH]c(=O)n3C)s1`: the Potency entry in test [1], in test [2], in test [3], in test [4] and in test [5] was “inactive” throughout.

Take `COc1cc(/C=C2\SC(=S)N(NC(=O)c3ccc(O)cc3)C2=O)ccc1O`: the Potency in test [1] is 75.7 µM (active). Besides, the Potency entry in test [2], in test [3], in test [4] and in test [5] was “inactive” in each case.

For `O=C(NN1C(=O)/C(=C/c2ccc(O)c([N+](=O)[O-])c2)SC1=S)c1ccccc1Cl`, the Potency in test [1] was 84.9 µM (active). Further, the Potency entry in test [2], in test [3], in test [4] and in test [5] was “inactive” throughout.

As for `COCc1cc(C)nc(SCC(=O)c2ccc(O)c(O)c2)c1C#N`, in test [1], the Potency was 37.9 µM (active). Also, the Potency entry in test [2], in test [3], in test [4] and in test [5] was “inactive” in each case.

`CNc1nc(C)cc(C)c1S(=O)(=O)c1ccc(C)cc1`: the Potency entry in test [1] and in test [2] was “inactive” throughout. Moreover, the activation is 6.77% [at 17.1 µM, percent relative to cAMP agonist control] in test [3] and 14.5% [at 30.8 µM] in test [5]. In addition, the activity change, negative = inhibition in test [4] was -11.2% [at 30.8 µM].

As to `Cc1ccc(S(=O)(=O)NN2C(=O)/C(=C/c3cccc(F)c3)SC2=S)cc1`, the Potency in test [1] was 23.9 µM (active). The Potency result in test [2], in test [3], in test [4] and in test [5] was “inactive” in each case.

Consider `Cc1nc(N(C)C)c2sc(=S)n(Cc3ccccc3)c2n1`, for which the Potency result in test [1] and in test [2] was “inactive” throughout. In addition, the activation in test [3] is 11.2% [at 17.1 µM, percent relative to cAMP agonist control]; in test [5], 9.98% [at 30.8 µM]. Moreover, the activity change, negative = inhibition in test [4] was -16.2% [at 30.8 µM].

For the compound `CC1(C)c2ccccc2N(CC(N)=O)C12C=Cc1ccccc1O2` (stereo not given), the Potency result in test [1] and in test [2] was “inactive” throughout. Also, the activation in test [3] was -0.49% [at 17.1 µM, percent relative to cAMP agonist control]; in test [5], 10.1% [at 30.8 µM]. In test [4], the activity change, negative = inhibition was 6.74% [at 30.8 µM].

As to `CC(C(=O)Nc1ccc(O)c(C(=O)O)c1)N1C(=O)/C(=C/c2cccs2)SC1=S` (stereo not given), the Potency in test [1] is 37.9 µM (active). Moreover, the Potency result in test [2], in test [3], in test [4] and in test [5] was “inactive” each time.

For `CC1CN(C(=O)CCC(=O)NCc2ccc(F)cc2)c2ccccc2S1` (stereo not given), the Potency result in test [1] and in test [2] was “inactive” throughout. Further, the activation in test [3] is -4.63% [at 17.1 µM, percent relative to cAMP agonist control]; in test [5] it was 31.5% [at 30.8 µM]. Besides, the activity change, negative = inhibition in test [4] is -2.67% [at 30.8 µM].

For the compound `Cc1ccc2oc(C(=O)N3CCCCCC3)c(C)c2c1`, the Potency result in test [1], in test [2], in test [3], in test [4] and in test [5] was “inactive” in each case.

As to `Cc1ccc(SCCSc2ncccn2)cc1`, the Potency result in test [1] and in test [2] was “inactive” in each case. The activation in test [3] is -2.5% [at 17.1 µM, percent relative to cAMP agonist control]; in test [5] it was -4.72% [at 30.8 µM]. Besides, in test [4], the activity change, negative = inhibition was -17.4% [at 30.8 µM].

For `COc1ccccc1C(=O)Nc1ccccc1C(=O)N1C(C)CCCC1C` (stereo not given), the Potency entry in test [1], in test [2], in test [3], in test [4] and in test [5] was “inactive” throughout.

With `COc1ccc(C2N(c3ccc(Cl)cc3)N=C(C(C)=O)N(C)N2C(C)=O)cc1` (stereo not given), the Potency result in test [1] and in test [2] was “inactive” in each case. Further, the activation is 11.9% [at 17.1 µM, percent relative to cAMP agonist control] in test [3] and 29.6% [at 30.8 µM] in test [5]. For the same compound, the activity change, negative = inhibition in test [4] was -11.6% [at 30.8 µM].

Consider `CCOC(=O)c1c(-c2ccccc2)oc2ccc(OCC)cc12`, for which the Potency result in test [1], in test [2], in test [3], in test [4] and in test [5] was “inactive” throughout.

Turning to `Cc1ccc(-c2noc(CSc3nnnn3C3CCCCC3)n2)cc1`, the Potency result in test [1], in test [2], in test [3], in test [4] and in test [5] was “inactive” throughout.

`COc1ccccc1Oc1ncnc2c1oc1ccccc12`: the Potency entry in test [1] and in test [2] was “inactive” each time. Also, the activation in test [3] is -4.43% [at 17.1 µM, percent relative to cAMP agonist control]; in test [5], 5.04% [at 30.8 µM]. For the same compound, the activity change, negative = inhibition in test [4] was 7.03% [at 30.8 µM].

Consider `CCOc1nc(-c2ccccc2)c2cc(C)ccc2n1`, for which the Potency result in test [1], in test [2], in test [3], in test [4] and in test [5] was “inactive” each time.

As for `CCN(CC)CCN(C(=O)c1cc2ccccc2cc1OC)c1nc2ccc(F)cc2s1`, the Potency entry in test [1], in test [2], in test [3], in test [4] and in test [5] was “inactive” each time.

On to `Cc1nnc(SCC(=O)Nc2sccc2C#N)s1`, for which the Potency result in test [1], in test [2], in test [3] and in test [4] was “inactive” throughout. Also, the Potency in test [5] was 0.0178 µM (active).

Consider `Cc1ccc(S(=O)(=O)Nc2ccc3ccccc3c2[N+](=O)[O-])cc1`, for which, in test [1], the Potency was 75.7 µM (active). Besides, the Potency entry in test [2], in test [3], in test [4] and in test [5] was “inactive” each time.

On to `COc1cc(SC)ccc1C(=O)Nc1c(C)cccc1C`, for which the Potency result in test [1] and in test [2] was “inactive” in each case. In addition, the activation in test [3] is -7.76% [at 17.1 µM, percent relative to cAMP agonist control]; in test [5] it was 6.15% [at 30.8 µM]. In addition, in test [4], the activity change, negative = inhibition was -15.6% [at 30.8 µM].

In the case of `CC(C)c1ccc(OCC(=O)Nc2cccc(C(=O)Nc3ccccc3C(=O)O)c2)cc1`, in test [1], the Potency was 75.7 µM (active). Moreover, the Potency entry in test [2], in test [3], in test [4] and in test [5] was “inactive” throughout.

As for `Cc1ccc2oc(C(=O)N(Cc3ccc(N(C)C)cc3)CC3CCCO3)c(C)c2c1` (stereo not given), the Potency result in test [1], in test [2], in test [3], in test [4] and in test [5] was “inactive” each time.

Regarding `CN1/C(=C\C=C(/C#N)C(=O)Nc2ccc(Cl)cc2)C(C)(C)c2ccccc21`, the Potency entry in test [1], in test [4] and in test [5] was “inactive” each time. Further, the Potency in test [2] and in test [3] was 100 µM (active) in each case.

Take `CCC(C(=O)OC(C)C)c1ccc2ccccc2c1` (stereo not given): the Potency entry in test [1], in test [2], in test [3], in test [4] and in test [5] was “inactive” throughout.

For the compound `COc1ccc(OC)c(C(C[N+](=O)[O-])c2c(C)cc3ccccn23)c1` (stereo not given), the Potency result in test [1], in test [2], in test [3], in test [4] and in test [5] was “inactive” each time.
